These results are taken from PubChem BioAssay (NCATS).

Molecules are shown by their SMILES. “And” between values parts separate entries of the source, which are not always exact repeats. Equal entries are not always repeated. Records with an inconclusive call do not appear. More than one record can exist for a structure, and the calls need not agree. The source made the active and inactive calls. Calls come from the whole dose curve; as a rule, active = well fitted curve in the direction sought with a large enough effect; inconclusive = small, poorly fitted or top-dose-only effect, or another doubt; inactive = no such curve, though single readings can be large; an effect the other way counts as inactive or inconclusive.

For assay [1], the target named is Thioredoxin reductase 1, cytoplasmic (Rattus norvegicus) (UniProt O89049). The assay can be described thus: qHTS Assay for Substrates of Mammalian Selenoprotein Thioredoxin Reductase 1 (TrxR1) (AID 488772).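 Note: NADPH fluorescence in the first read after selenite addition and not the 8 min delta; series mostly up to about 57 µM; a drop in NADPH fluorescence below the no-compound background marks a TrxR1 substrate.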 The essentials:
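Quantitative HTS in Tris-HCl buffer at pH 7.5 with EDTA and Tween-20, using rat TrxR1, 400 uM NADPH and 400 uM selenite (final). A fall in initial NADPH fluorescence relative to background marked substrate behaviour.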
Background: Quantitative high-throughput screening tests each substance at several concentrations.

Assay [2] has the same target. The assay can be described thus: qHTS Assay for Inhibitors of Mammalian Selenoprotein Thioredoxin Reductase 1 (TrxR1) (AID 488773).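 Note: drop in NADPH fluorescence over an 8 min run after selenite addition; series mostly up to about 57 µM; nearly all actives have a fitted effect of over 40% in size.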 To be noted: Potency: inhibition. The essentials:
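Steps: enzyme (90 nM) plus NADPH (400 uM final), 5 min at ~22 deg C; compound added, 15 min; selenite (400 uM final) added; fluorescence followed for 8 min. Concentration-response curves derived from the normalized delta values.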

Assay [3] deals with Flap endonuclease 1 (Homo sapiens) (UniProt P39748). The assay is described as follows: qHTS Validation Assay for the Inhibitors of Human Flap endonuclease 1 (FEN1) (AID 488816). The essentials:
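FEN1, dispensed as a 10 nM reagent, was preincubated with pin-transferred compounds for 15 min at room temperature before substrate was added (50 nM final). Plates were read at 0 and 15 min, and a four-parameter Hill equation was fitted to the concentration-response data.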

The target of assay [4] is Chromobox protein homolog 1 (Homo sapiens) (UniProt P83916). The assay can be described thus: qHTS Validation Assay for Inhibitors of HP1-beta Chromodomain Interactions with Methylated Histone Tails (AID 488953). Note: nearly all actives have a fitted effect of over 50% in size. Note: potency is the fitted concentration of half-maximal effect. The essentials:
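HP1-beta (50 nM) was preincubated 30 min at room temperature with biotinylated H3(1-18)K9me3 peptide (50 nM) in PBS pH 7.4, 0.01% Tween-20, then with compounds 30 min. AlphaScreen signal was read after streptavidin donor/nickel chelate acceptor beads (10 ug/mL final).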

Assay [5] addresses Methanococcus maripaludis chaperonin (MmCpn) (UniProt Q6LX38). The assay can be described thus: High-Throughput Screening for Modulators of Cytosolic Chaperonin Activity: MmCpn Primary Screen (AID 488978). The essentials:
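HTRF readout (320 nm excitation, 590/665 nm emission) of ADP generated by 50 nM MmCpn hydrolysing 30 uM ATP during 10 min at 37C; compound preincubated 5 min RT.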

In assay [6] the target is M-phase phosphoprotein 8 (Homo sapiens) (UniProt Q99549). The assay is described as follows: qHTS Validation Assay for Inhibitors for MPP8 Chromodomain Interactions with Methylated Histone Tails (AID 488949). Note: nearly all actives have a fitted effect of over 55% in size. Note: potency is the fitted concentration of half-maximal effect. The essentials:
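Chemiluminescent proximity assay: histidine-tag capture via nickel acceptor beads, biotin peptide via streptavidin donor beads. Protein and peptide each at 50 nM, pH 7.4, with 30 min incubations at room temperature for complex formation, compound exposure and bead binding.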

Assay [7] deals with Transient receptor potential cation channel subfamily V member 1 (Homo sapiens) (UniProt Q8NER1). The assay is described as follows: HTS Assay for Compounds that Act as Enhancers of the Vanilloid Receptor 1 (AID 488979). In a few lines: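 TRPV1-expressing cells loaded with Fluo-8 calcium dye; compounds added and calcium influx read kinetically for 3 min (agonist phase), then capsaicin at EC20 added and read 2 min more for enhancement. Fluorescence ex 480/em 520 nm.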

Assay [8] concerns the target Thyrotropin receptor (Homo sapiens) (UniProt P16473). The assay is described as follows: qHTS Assay for Antagonists of the Thyroid Stimulating Hormone Receptor (AID 488980). Note: series mostly up to about 58 µM. In a few lines: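 Inhibition of TSH-stimulated cAMP accumulation was quantified by homogeneous time-resolved FRET in TSHR-transfected HEK293 cells. Agonist: TSH, 4 nM final (EC80).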

Chain of Thyrotropin receptor (Homo sapiens) (P16473 whole entry, looked up): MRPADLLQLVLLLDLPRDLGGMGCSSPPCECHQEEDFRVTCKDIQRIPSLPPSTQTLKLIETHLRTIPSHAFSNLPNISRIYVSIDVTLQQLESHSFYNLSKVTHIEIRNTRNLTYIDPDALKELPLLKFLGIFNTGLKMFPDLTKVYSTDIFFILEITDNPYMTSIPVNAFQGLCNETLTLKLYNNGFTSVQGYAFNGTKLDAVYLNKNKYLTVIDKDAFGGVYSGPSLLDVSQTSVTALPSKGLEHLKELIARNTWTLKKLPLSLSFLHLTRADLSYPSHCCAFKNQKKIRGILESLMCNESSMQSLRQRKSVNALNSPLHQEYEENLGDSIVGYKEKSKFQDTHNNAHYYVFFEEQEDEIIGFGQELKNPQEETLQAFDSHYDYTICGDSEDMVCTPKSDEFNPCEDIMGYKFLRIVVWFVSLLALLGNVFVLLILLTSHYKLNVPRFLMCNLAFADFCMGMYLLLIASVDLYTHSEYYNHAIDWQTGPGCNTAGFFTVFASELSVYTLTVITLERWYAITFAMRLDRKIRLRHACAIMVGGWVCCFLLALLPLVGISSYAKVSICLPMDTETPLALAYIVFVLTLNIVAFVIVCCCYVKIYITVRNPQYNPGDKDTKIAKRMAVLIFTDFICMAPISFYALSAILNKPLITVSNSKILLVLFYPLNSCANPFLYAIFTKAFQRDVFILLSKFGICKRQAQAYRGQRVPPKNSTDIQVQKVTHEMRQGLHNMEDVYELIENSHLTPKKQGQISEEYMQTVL
Chain of M-phase phosphoprotein 8 (Homo sapiens) (Q99549 whole entry, looked up): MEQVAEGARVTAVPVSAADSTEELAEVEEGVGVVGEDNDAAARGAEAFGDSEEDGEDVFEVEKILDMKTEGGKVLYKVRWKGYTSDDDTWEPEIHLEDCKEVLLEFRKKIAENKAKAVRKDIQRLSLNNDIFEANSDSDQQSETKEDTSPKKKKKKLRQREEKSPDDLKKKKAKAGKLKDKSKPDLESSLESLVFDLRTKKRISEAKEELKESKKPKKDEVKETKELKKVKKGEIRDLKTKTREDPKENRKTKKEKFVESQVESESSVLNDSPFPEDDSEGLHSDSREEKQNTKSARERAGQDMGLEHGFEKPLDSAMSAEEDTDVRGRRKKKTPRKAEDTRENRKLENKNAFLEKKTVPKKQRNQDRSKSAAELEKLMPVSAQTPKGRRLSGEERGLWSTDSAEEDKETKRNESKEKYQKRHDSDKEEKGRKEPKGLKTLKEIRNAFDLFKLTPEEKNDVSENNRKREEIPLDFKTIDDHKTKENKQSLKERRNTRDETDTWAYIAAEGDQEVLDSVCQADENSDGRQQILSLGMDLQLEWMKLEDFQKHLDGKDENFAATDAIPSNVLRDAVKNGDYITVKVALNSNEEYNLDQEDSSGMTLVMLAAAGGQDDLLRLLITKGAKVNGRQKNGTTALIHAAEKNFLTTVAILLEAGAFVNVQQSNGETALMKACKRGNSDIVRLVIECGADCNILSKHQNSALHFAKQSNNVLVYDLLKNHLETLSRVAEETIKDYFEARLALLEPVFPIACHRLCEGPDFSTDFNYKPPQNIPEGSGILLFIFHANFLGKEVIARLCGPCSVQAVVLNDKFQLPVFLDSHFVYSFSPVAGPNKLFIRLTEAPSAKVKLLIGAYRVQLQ
Chain of Chromobox protein homolog 1 (Homo sapiens) (P83916 whole entry, looked up): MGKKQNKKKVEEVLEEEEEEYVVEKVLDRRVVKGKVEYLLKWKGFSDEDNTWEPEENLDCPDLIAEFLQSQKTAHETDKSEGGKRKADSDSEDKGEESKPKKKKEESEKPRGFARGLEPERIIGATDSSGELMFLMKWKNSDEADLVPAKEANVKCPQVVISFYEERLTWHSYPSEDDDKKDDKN
Chain of Flap endonuclease 1 (Homo sapiens) (P39748 whole entry, looked up): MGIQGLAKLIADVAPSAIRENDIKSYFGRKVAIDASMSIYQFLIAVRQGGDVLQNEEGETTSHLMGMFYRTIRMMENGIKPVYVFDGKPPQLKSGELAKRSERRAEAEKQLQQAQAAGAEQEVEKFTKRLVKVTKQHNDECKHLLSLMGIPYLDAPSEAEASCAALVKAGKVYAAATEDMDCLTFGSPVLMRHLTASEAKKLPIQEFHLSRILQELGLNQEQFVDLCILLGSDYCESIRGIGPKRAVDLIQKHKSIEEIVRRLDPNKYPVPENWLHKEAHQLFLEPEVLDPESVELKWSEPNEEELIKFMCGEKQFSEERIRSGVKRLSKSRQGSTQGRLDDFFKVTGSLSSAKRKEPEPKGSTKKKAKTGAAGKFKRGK
Chain of Thioredoxin reductase 1, cytoplasmic (Rattus norvegicus) (O89049 whole entry, looked up): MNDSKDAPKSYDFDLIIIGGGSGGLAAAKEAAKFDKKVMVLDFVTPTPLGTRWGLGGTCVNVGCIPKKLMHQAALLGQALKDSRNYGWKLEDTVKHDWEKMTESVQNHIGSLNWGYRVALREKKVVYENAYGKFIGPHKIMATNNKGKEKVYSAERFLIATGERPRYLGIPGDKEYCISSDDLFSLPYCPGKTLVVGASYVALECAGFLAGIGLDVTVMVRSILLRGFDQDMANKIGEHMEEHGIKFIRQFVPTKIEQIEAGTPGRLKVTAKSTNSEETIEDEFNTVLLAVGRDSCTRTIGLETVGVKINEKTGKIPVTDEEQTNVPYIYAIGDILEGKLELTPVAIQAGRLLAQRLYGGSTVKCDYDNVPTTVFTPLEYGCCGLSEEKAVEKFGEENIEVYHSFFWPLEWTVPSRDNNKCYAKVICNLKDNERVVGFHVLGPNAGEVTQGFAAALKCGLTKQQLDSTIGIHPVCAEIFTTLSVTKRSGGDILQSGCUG
Chain of Methanococcus maripaludis chaperonin (MmCpn) (Q6LX38 1-543): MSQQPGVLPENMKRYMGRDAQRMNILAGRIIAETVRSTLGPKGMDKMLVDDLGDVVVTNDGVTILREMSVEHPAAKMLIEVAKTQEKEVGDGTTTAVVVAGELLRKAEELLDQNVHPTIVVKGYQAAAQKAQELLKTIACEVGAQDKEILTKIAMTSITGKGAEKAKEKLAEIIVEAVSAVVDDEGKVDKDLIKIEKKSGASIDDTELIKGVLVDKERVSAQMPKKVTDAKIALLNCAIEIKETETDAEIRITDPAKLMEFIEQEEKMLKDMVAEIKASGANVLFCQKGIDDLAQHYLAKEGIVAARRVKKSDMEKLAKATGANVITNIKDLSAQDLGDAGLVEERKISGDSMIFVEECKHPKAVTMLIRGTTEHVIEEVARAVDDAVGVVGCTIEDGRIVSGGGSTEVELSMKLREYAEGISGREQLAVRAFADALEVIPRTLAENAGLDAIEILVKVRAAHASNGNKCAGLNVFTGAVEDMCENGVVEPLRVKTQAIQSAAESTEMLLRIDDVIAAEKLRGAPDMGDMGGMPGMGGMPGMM
Chain of Transient receptor potential cation channel subfamily V member 1 (Homo sapiens) (Q8NER1 whole entry, looked up): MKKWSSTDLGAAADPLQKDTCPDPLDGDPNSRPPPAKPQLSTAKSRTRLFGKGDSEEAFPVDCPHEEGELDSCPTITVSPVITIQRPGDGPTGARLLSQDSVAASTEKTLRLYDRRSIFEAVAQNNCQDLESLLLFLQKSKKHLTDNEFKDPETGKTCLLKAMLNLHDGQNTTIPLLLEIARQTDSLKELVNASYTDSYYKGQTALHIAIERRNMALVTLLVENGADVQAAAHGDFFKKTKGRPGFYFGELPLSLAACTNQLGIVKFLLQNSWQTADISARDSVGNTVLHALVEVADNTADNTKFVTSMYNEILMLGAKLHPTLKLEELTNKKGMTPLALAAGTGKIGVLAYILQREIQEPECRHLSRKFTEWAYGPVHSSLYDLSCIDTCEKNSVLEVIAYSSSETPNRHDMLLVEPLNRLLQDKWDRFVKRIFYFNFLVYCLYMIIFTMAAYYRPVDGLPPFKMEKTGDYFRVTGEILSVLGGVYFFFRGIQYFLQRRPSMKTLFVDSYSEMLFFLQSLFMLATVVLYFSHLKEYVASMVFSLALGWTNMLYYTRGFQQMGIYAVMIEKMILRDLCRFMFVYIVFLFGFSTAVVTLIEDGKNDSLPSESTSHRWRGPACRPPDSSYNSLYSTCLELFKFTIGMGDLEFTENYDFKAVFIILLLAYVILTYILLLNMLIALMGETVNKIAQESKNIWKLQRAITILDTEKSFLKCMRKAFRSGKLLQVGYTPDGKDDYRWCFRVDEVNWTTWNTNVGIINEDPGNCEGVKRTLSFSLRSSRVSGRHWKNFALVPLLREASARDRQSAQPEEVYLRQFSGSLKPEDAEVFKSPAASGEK

On to `COc1ccc2c(c1)c(CCN1CCOCC1)c(C)n2C(=O)c1cccc(Cl)c1Cl`, for which the compound was called inactive in assay [1] and in assay [5]. Also, the Potency entry in assay [2] and in assay [3] was “inactive” in each case. Further, the Potency in assay [4] was 44.7 µM (active).

On to `OCc1cnc[nH]1`, for which the call in assay [1], in assay [5], in assay [7] and in assay [8] was inactive. In addition, the Potency result in assay [2], in assay [3], in assay [6] and in assay [4] was “inactive” throughout.

Consider `C[N+](C)(C)CC#CCOC(=O)Nc1cccc(Cl)c1`, for which the compound was classed as inactive in assay [1], in assay [5], in assay [7] and in assay [8]. Besides, the Potency entry in assay [3] and in assay [4] was “inactive” each time.

In the case of `C=CCN1CCc2cccc3c2[C@H]1Cc1ccc(O)c(O)c1-3`, the result in assay [1] and in assay [5] was inactive. Besides, the Potency result in assay [3] was “inactive”. In addition, in assay [4], the Potency is 44.7 µM (active).

With `CCCN1CCC[C@@H](c2cccc(O)c2)C1`, the Potency entry in assay [2], in assay [6] and in assay [4] was “inactive” each time. In assay [5], the compound was classed as inactive.

On to `C[N+]1(C)C2CCC1CC(OC(=O)c1c[nH]c3ccccc13)C2` (stereo not drawn), for which the outcome in assay [1], in assay [5], in assay [7] and in assay [8] was inactive. Further, the Potency entry in assay [2], in assay [3] and in assay [4] was “inactive” in each case. For the same compound, the Potency entry in assay [6] is “inactive and 8.44 µM (active)”.

Consider `CC(C)(O)[C@@H]1C2OC(=O)[C@@H]1[C@]1(O)C[C@H]3O[C@]34C(=O)O[C@H]2[C@]14C` (tested in a mixture with another compound), for which the call in assay [1] and in assay [5] was inactive. The Potency result in assay [2], in assay [3] and in assay [6] was “inactive” each time.

In the case of `N[C@@H](Cn1ccc(=O)[nH]c1=O)C(=O)O`, the compound was classed as inactive in assay [1] and in assay [5]. The Potency result in assay [2], in assay [3] and in assay [4] was “inactive” throughout.

Turning to `CCN1C[C@@]2(COC)C3[C@@H](OC)C4[C@@H]1C3([C@@H]1C[C@]3(O)[C@H](OC(=O)c5ccccc5)[C@@H]1[C@]4(OC(C)=O)[C@@H](O)[C@@H]3OC)[C@H](OC)C[C@H]2O`, the call in assay [1] and in assay [5] was inactive. For the same compound, the Potency entry in assay [2], in assay [3], in assay [6] and in assay [4] was “inactive” throughout.

Turning to `CCS(=O)(=O)Nc1cccc(C(=C2CCCCC2)c2cnc[nH]2)c1`, the result in assay [1], in assay [5], in assay [7] and in assay [8] was inactive. Further, the Potency result in assay [2], in assay [3] and in assay [6] was “inactive” each time.

In the case of `Ic1ccccc1CNC1C2CCN(CC2)C1C(c1ccccc1)c1ccccc1` (stereo not drawn), the outcome in assay [1] and in assay [5] was inactive. Besides, the Potency result in assay [2], in assay [3] and in assay [6] was “inactive” each time. Besides, the Potency in assay [4] is 44.7 µM (active).

For the compound `Cc1cc([C@@H]2CCCN2C)on1`, the call in assay [1] and in assay [5] was inactive. Further, the Potency result in assay [3] and in assay [4] was “inactive” throughout.
